# From the supplement of paper PMC7411054
# Counter-ions that a name gives are not always drawn.
# Columns and labels:
# Assay in all cases: lowest phenotypically active concentration; higher = less potent
# Details in all cases: treatment time: 24 h
# HepG2-ACTB-RAB5A = system: HepG2-ACTB-RAB5A
# In short: (§1)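 Four wells per concentration (0.3, 1, 3 or 9 µM) were treated for 24 h in each of fifteen gene-edited reporter lines from A549, HepG2 and WPMY1 cells, then imaged live. After normalising live-cell features to solvent control wells, deviation was defined as ≥3 of 4 wells lying past the 95th percentile of control Euclidean distances. Reproducibility was defined as a median replicate Pearson correlation above the 95th percentile of non-replicates. Both had to hold for phenotypic activity.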
# HepG2-CANX-COX4 = system: HepG2-CANX-COX4
# In short: as §1
# HepG2-GM130-SQSTM1 = system: HepG2-GM130-SQSTM1
# In short: as §1
# HepG2-TP53BP1-CLTA = system: HepG2-TP53BP1-CLTA
# In short: as §1
# HepG2-TUBA1B-RELA = system: HepG2-TUBA1B-RELA
# In short: as §1
# WPMY1-ACTB-RAB5A = system: WPMY1-ACTB-RAB5A
# In short: as §1
# WPMY1-CANX-COX4 = system: WPMY1-CANX-COX4
# In short: as §1
# WPMY1-GM130-SQSTM1 = system: WPMY1-GM130-SQSTM1
# In short: as §1
# WPMY1-TP53BP1-CLTA = system: WPMY1-TP53BP1-CLTA
# In short: as §1
# WPMY1-TUBA1B-RELA = system: WPMY1-TUBA1B-RELA
# In short: as §1
SMILES,lowest phenotypically active concentration (HepG2-ACTB-RAB5A) [µM],lowest phenotypically active concentration (HepG2-CANX-COX4) [µM],lowest phenotypically active concentration (HepG2-GM130-SQSTM1) [µM],lowest phenotypically active concentration (HepG2-TP53BP1-CLTA) [µM],lowest phenotypically active concentration (HepG2-TUBA1B-RELA) [µM],lowest phenotypically active concentration (WPMY1-ACTB-RAB5A) [µM],lowest phenotypically active concentration (WPMY1-CANX-COX4) [µM],lowest phenotypically active concentration (WPMY1-GM130-SQSTM1) [µM],lowest phenotypically active concentration (WPMY1-TP53BP1-CLTA) [µM],lowest phenotypically active concentration (WPMY1-TUBA1B-RELA) [µM]
C/C=C(/C)C(=O)O[C@H]1C(C)=C2[C@H]([C@@H]1OC(=O)CCCCCCC)[C@@](C)(OC(C)=O)C[C@H](OC(=O)CCC)[C@@]1(O)[C@H]2OC(=O)[C@@]1(C)O [Thapsigargin],≤ 0.3,≤ 0.3,≤ 0.3,≤ 0.3,≤ 0.3,≤ 0.3,≤ 0.3,≤ 0.3,≤ 0.3,≤ 0.3
CC(C)(C)c1cc(C=C(C#N)C#N)cc(C(C)(C)C)c1O [Malonoben],1,1,1,1,1,1,1,1,1,1
Cc1sc2c(c1C)C(c1ccc(Cl)cc1)=N[C@@H](CC(=O)OC(C)(C)C)c1nnc(C)n1-2,≤ 0.3,≤ 0.3,≤ 0.3,≤ 0.3,≤ 0.3,≤ 0.3,≤ 0.3,≤ 0.3,≤ 0.3,1
CCCCCC[C@H]1C(=O)O[C@H](C)[C@H](NC(=O)c2cccc(NC=O)c2O)C(=O)O[C@@H](C)[C@@H]1OC(=O)CC(C)C [antimycin a],≤ 0.3,≤ 0.3,≤ 0.3,≤ 0.3,≤ 0.3,≤ 0.3,≤ 0.3,1,≤ 0.3,≤ 0.3
C=C1[C@@H](C)[C@H]2[C@H](Cc3ccccc3)NC(=O)[C@]23OC(=O)C=C[C@H](O)CCC[C@@H](C)CC=C[C@H]3[C@@H]1O [Cytochalasin B],1,1,1,3,3,1,1,3,3,3
C[C@]12CC[C@H]3[C@@H](CC[C@]4(O)C[C@@H](O)CC[C@]34C=O)[C@@]1(O)CC[C@@H]2C1=CC(=O)OC1 [Strophanthidin],≤ 0.3,1,1,≤ 0.3,≤ 0.3,≤ 0.3,≤ 0.3,≤ 0.3,≤ 0.3,≤ 0.3
CC[C@H]1CN2CCc3cc(OC)c(OC)cc3[C@@H]2C[C@@H]1C[C@H]1NCCc2cc(OC)c(OC)cc21 [emetine],≤ 0.3,≤ 0.3,≤ 0.3,≤ 0.3,≤ 0.3,≤ 0.3,≤ 0.3,≤ 0.3,≤ 0.3,≤ 0.3
COc1cc([C@@H]2c3cc4c(cc3[C@H](O)[C@H]3COC(=O)[C@H]23)OCO4)cc(OC)c1OC [Podophyllotoxin],≤ 0.3,≤ 0.3,≤ 0.3,1,≤ 0.3,≤ 0.3,≤ 0.3,≤ 0.3,≤ 0.3,≤ 0.3
N#CC(C#N)=NNc1cccc(Cl)c1,9,9,9,9,9,9,9,9,3,3
COc1ccc2c(c1)/C(=C/c1c[nH]cn1)C(=O)N2,1,1,≤ 0.3,1,1,3,1,1,1,1
COC(=O)[C@@]1(O)C[C@H]2O[C@]1(C)n1c3ccccc3c3c4c(c5c6ccccc6n2c5c31)C(=O)NC4,≤ 0.3,≤ 0.3,≤ 0.3,≤ 0.3,≤ 0.3,≤ 0.3,≤ 0.3,≤ 0.3,≤ 0.3,≤ 0.3
CC(C)[C@@]1(NC(=O)[C@@H]2C[C@@H]3c4cccc5[nH]cc(c45)C[C@H]3N(C)C2)O[C@@]2(O)[C@@H]3CCCN3C(=O)[C@H](Cc3ccccc3)N2C1=O [Dihydroergocristine mesylate],3,9,3,9,3,9,9,9,9,9
COc1ccc2c(c[n+](C)c3c4cc5c(cc4ccc23)OCO5)c1OC [Chelerythrine chloride],–,–,–,9,–,–,–,–,9,–
CN1C[C@H](C(=O)N[C@]2(C)O[C@@]3(O)[C@@H]4CCCN4C(=O)[C@H](Cc4ccccc4)N3C2=O)C[C@@H]2c3cccc4[nH]cc(c34)C[C@H]21.CN1C[C@H](C(=O)N[C@]2(C)O[C@@]3(O)[C@@H]4CCCN4C(=O)[C@H](Cc4ccccc4)N3C2=O)C[C@@H]2c3cccc4[nH]cc(c34)C[C@H]21 [dihydroergotamine],9,–,9,9,9,–,–,9,9,–
CC[C@]12C=CCN3CC[C@]4(C(=C(C(=O)OC)C1)Nc1ccccc14)[C@@H]32 [Tabersonine dichlorhydrate],9,9,9,9,9,9,9,9,9,9
O=C(NCCN1CCC2(CC1)C(=O)NCN2c1cccc(F)c1)c1ccc(F)c(F)c1 [ML 298 hydrochloride],9,–,9,9,9,9,9,9,–,9
N#CC(C#N)=NNc1ccc(OC(F)(F)F)cc1,9,9,9,9,9,3,3,9,3,9
CN1CCC2=C[C@H](O)[C@H]3OC(=O)c4cc5c(cc4[C@H]3[C@@H]21)OCO5 [Hippeastrine hydrobromide],–,9,–,–,–,–,–,–,–,–
COC1=CC(C)=C[C@@H](C)[C@@H](O)[C@@H](C)CC(C)=CC=C[C@H](OC)[C@@H]([C@@H](C)[C@@H](O)[C@H](C)[C@@]2(O)C[C@@H](O)[C@H](C)[C@@H](C(C)C)O2)OC1=O [Bafilomycin A1],3,3,3,9,3,1,3,1,3,3
CC[C@H]1CN2CC[C@H]1C[C@@H]2[C@@H](O)c1ccnc2ccc(OC)cc12 [Hydroquinidine HCl],–,9,9,–,–,9,9,–,–,9
CC(C)(N)Cc1ccccc1 [phentermine],9,–,–,–,–,–,–,9,–,–
